Data as given in publication PMC7862700, “An all-to-all approach to the identification of sequence-specific readers for epigenetic DNA modifications on cytosine”.

Key:
Assay in all cases: DAPPL (digital affinity profiling via proximity ligation, sequencing); 10 mM Tris-HCl pH 7.5, 50 mM NaCl, 1 mM DTT, 4% glycerol, room temperature, 30 min; GST-TFs on glutathione beads, 16-mer random dsDNA library, 0.1% formaldehyde crosslink after washing; high values mean tight binding
[1] = target: T1, FLI1 (Homo sapiens, UniProt Q01543 1-452); details: protein: recombinant; tags: N-terminal GST; dsDNA, one strand shown
T1 sequence: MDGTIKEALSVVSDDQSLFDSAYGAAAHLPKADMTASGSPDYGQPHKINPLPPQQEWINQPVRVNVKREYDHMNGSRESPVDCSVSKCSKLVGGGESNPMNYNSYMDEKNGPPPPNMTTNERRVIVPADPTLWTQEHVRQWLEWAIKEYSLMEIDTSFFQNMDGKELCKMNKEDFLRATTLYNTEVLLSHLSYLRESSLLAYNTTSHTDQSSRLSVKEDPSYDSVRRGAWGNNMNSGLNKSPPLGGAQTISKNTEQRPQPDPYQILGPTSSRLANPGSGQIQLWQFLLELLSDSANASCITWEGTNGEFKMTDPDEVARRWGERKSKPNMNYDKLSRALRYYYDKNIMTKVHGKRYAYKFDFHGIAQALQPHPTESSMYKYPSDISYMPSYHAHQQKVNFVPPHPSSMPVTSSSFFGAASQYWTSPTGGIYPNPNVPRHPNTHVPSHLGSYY
Outline: (§1)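 Pools were built from human transcription factors expressed in yeast as GST fusions, captured on glutathione beads and DNA-barcoded, along with a tag-only sample. Incubation with 200 nmole of a 16-mer random double-stranded DNA library lasted 30 min at room temperature in Tris/NaCl/DTT/glycerol buffer, and was followed by washing, 0.1% formaldehyde crosslinking, proximity ligation, PCR amplification and Illumina NextSeq500 sequencing. Binding signal is the quotient of each hexamer's read frequency for a factor and its frequency for the tag-only sample.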

[2] = target: T2, ELK1 (Homo sapiens, UniProt P19419 1-428); details: protein: recombinant; tags: N-terminal GST; dsDNA, one strand shown
T2 sequence: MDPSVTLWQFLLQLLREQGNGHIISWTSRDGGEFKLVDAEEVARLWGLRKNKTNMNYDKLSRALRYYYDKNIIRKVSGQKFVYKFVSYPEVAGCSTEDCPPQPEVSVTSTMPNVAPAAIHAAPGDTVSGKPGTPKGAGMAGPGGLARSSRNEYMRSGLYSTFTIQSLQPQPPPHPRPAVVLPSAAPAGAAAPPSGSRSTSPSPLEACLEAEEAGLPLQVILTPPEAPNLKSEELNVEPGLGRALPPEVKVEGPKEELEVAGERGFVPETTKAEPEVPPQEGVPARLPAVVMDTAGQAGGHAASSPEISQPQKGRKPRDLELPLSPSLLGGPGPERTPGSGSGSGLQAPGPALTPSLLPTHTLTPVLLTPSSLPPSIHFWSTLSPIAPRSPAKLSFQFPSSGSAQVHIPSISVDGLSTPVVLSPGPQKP
Outline: as §1

[3] = target: T3, GABPA (Homo sapiens, UniProt Q06546 1-454); details: protein: recombinant; tags: N-terminal GST; dsDNA, one strand shown
T3 sequence: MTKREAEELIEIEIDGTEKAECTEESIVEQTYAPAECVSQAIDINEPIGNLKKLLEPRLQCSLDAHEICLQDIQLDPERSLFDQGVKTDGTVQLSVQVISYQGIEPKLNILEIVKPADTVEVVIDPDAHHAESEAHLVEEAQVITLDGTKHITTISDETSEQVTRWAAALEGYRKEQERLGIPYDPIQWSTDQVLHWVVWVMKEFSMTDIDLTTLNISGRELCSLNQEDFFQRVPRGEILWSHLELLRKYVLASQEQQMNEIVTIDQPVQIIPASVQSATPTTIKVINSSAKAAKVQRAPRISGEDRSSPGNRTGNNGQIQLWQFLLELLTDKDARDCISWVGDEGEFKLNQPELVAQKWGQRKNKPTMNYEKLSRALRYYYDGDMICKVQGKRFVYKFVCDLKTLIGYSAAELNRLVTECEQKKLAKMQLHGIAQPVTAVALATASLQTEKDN
Outline: as §1

[4] = target: T4, ERG (Homo sapiens, UniProt P11308 1-479); details: protein: recombinant; tags: N-terminal GST; dsDNA, one strand shown
T4 sequence: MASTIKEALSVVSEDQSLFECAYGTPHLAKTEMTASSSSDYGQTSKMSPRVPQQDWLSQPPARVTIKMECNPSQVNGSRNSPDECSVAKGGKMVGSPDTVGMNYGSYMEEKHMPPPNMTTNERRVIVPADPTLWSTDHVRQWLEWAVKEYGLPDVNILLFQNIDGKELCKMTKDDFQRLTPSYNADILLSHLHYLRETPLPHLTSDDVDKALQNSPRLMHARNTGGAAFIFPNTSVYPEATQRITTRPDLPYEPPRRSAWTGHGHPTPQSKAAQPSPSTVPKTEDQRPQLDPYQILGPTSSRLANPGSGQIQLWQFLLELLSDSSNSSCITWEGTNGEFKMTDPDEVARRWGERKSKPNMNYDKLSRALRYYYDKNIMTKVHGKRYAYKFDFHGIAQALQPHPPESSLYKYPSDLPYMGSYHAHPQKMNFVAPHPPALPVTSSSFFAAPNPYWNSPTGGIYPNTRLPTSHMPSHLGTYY
Outline: as §1

[5] = target: ELF1 (Homo sapiens, UniProt P32519 1-619); details: protein: recombinant; tags: N-terminal GST; dsDNA, one strand shown
ELF1, sequence (P32519 whole entry): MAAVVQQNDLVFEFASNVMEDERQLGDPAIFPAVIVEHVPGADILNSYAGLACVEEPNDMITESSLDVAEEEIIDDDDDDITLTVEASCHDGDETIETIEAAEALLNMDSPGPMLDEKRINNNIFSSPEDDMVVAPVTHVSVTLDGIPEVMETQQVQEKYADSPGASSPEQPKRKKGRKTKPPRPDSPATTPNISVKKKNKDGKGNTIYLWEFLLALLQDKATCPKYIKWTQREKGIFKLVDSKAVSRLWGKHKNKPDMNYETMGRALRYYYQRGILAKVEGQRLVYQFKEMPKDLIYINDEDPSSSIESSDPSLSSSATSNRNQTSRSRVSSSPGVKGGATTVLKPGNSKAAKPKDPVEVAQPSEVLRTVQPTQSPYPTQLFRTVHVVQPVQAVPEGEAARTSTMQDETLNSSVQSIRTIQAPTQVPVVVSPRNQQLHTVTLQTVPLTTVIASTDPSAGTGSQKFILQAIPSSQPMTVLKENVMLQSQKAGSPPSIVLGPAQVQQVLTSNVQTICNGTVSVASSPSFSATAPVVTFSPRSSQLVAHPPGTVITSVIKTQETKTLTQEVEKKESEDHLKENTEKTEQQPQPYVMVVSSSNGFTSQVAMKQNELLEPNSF
Outline: as §1

[6] = target: T5, EHF (Homo sapiens, UniProt Q9NZC4 1-300); details: protein: recombinant; tags: N-terminal GST; dsDNA, one strand shown
T5 sequence: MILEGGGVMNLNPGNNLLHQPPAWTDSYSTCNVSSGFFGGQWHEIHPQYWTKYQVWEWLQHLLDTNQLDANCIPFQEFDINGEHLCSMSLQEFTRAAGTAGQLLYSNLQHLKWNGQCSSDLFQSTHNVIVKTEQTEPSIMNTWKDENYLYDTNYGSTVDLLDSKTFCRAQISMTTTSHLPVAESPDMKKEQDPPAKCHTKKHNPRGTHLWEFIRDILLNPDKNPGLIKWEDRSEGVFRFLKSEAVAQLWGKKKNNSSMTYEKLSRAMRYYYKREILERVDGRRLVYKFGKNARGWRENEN
Outline: as §1

[7] = target: SPI1 (Homo sapiens, UniProt P17947 1-270); details: protein: recombinant; tags: N-terminal GST; dsDNA, one strand shown
Outline: as §1

[8] = target: SPIB (Homo sapiens, UniProt Q01892 1-262); details: protein: recombinant; tags: N-terminal GST; dsDNA, one strand shown
SPIB, sequence (Q01892 whole entry): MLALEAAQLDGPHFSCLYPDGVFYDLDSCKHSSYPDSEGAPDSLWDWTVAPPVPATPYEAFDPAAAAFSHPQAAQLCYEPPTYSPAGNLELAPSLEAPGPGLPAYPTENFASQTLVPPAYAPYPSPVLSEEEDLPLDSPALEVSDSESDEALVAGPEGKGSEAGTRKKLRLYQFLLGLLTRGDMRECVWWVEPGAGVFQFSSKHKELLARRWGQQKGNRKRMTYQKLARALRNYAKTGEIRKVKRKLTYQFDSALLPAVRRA
Outline: as §1

[9] = target: T6, ELK3 (Homo sapiens, UniProt P41970 1-407); details: protein: recombinant; tags: N-terminal GST; dsDNA, one strand shown
T6 sequence: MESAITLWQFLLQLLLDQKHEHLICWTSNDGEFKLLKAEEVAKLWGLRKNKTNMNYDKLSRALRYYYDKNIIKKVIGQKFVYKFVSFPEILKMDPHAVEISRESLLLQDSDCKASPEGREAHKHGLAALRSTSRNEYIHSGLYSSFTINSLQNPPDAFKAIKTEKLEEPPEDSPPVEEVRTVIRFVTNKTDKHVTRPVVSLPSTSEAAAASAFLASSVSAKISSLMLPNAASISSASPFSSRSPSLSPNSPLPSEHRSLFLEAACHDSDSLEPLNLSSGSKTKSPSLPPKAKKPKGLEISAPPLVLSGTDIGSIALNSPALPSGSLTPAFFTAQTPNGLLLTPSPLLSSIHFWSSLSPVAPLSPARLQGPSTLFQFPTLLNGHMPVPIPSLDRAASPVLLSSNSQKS
Outline: as §1

[10] = target: T7, FEV (Homo sapiens, UniProt Q99581 1-238); details: protein: recombinant; tags: N-terminal GST; dsDNA, one strand shown
T7 sequence: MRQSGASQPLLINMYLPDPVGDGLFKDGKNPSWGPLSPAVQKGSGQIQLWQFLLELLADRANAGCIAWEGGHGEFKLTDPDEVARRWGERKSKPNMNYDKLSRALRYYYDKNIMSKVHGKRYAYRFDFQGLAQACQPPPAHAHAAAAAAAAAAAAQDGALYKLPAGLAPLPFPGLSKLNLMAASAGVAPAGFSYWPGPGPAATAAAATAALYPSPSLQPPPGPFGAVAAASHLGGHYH
Outline: as §1

[11] = target: ETV5 (Homo sapiens, UniProt P41161 1-510); details: protein: recombinant; tags: N-terminal GST; dsDNA, one strand shown
ETV5, sequence (P41161 whole entry): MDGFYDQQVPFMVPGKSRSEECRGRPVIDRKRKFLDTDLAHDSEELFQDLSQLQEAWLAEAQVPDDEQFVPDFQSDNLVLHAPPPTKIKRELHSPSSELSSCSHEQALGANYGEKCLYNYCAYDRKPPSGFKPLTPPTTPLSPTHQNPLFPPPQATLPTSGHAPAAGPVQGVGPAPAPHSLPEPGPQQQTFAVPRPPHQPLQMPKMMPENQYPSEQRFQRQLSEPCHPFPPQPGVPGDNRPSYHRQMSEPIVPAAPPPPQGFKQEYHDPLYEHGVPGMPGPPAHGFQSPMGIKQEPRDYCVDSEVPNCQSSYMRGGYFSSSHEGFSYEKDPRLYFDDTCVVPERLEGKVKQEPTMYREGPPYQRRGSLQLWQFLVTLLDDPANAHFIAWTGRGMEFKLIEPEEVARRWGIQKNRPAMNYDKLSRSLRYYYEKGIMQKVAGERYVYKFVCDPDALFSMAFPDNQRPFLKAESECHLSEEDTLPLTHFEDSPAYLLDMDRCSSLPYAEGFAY
Outline: as §1

[12] = target: HSF1 (Homo sapiens, UniProt Q00613 1-529); details: protein: recombinant; tags: N-terminal GST; chain copies: 3; dsDNA, one strand shown
HSF1, sequence (Q00613 whole entry): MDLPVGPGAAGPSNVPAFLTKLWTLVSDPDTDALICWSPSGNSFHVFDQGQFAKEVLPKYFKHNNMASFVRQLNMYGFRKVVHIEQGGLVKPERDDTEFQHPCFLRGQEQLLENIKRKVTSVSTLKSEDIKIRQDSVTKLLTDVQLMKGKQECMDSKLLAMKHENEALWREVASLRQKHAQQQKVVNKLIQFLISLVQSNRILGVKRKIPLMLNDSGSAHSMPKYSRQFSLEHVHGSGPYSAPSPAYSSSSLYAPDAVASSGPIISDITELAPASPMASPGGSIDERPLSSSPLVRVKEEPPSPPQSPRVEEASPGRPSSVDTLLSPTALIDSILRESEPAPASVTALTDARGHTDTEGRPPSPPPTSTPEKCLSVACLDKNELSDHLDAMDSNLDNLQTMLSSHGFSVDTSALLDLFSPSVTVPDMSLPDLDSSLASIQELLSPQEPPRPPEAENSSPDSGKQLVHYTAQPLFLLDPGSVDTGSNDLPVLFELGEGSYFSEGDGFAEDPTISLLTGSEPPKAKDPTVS
Outline: as §1

[13] = target: T8, SPIC (Homo sapiens, UniProt Q8N5J4 1-248); details: protein: recombinant; tags: N-terminal GST; dsDNA, one strand shown
T8 sequence: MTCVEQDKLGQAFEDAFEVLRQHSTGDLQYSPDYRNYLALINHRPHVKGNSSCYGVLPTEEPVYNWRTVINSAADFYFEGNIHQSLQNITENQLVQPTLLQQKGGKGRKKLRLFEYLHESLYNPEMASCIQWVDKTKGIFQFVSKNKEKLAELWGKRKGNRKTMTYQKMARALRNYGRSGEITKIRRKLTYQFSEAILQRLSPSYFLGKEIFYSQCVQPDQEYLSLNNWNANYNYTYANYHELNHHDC
Outline: as §1

[14] = target: ELF4 (Homo sapiens, UniProt Q99607 1-663); details: protein: recombinant; tags: N-terminal GST; dsDNA, one strand shown
ELF4, sequence (Q99607 whole entry): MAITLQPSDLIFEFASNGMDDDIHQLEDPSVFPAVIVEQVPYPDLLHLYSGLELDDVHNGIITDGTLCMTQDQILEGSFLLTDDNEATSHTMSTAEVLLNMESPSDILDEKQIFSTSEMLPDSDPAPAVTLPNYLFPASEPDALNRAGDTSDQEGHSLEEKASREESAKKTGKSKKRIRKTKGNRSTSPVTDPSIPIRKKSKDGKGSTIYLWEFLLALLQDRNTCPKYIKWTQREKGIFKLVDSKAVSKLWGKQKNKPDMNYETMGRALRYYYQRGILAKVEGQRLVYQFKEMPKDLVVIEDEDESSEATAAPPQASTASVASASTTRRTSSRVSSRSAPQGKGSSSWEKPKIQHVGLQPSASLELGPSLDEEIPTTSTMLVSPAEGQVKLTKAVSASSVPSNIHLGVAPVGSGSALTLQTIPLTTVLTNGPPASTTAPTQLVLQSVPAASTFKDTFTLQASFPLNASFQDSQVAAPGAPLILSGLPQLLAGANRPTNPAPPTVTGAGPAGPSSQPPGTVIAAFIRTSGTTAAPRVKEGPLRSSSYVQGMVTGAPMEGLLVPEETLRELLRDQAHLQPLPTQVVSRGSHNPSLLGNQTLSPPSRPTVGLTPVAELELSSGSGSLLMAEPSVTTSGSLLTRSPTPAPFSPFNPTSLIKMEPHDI
Outline: as §1

[15] = target: T9, ELK4 (Homo sapiens, UniProt P28324-2 1-405); details: protein: recombinant; tags: N-terminal GST; dsDNA, one strand shown
T9 sequence: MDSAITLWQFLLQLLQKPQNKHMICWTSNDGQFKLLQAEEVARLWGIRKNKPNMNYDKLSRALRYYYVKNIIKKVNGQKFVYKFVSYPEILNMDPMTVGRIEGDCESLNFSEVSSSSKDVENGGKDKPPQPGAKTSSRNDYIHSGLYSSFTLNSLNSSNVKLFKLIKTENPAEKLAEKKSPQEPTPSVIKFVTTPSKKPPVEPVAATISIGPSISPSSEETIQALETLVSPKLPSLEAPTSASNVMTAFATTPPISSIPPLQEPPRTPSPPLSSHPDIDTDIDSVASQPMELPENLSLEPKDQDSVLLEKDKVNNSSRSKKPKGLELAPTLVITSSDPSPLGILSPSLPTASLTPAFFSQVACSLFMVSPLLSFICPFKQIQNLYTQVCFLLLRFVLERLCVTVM
Outline: as §1

[16] = target: T10, ETV2 (Homo sapiens, UniProt O00321 1-342); details: protein: recombinant; tags: N-terminal GST; dsDNA, one strand shown
T10 sequence: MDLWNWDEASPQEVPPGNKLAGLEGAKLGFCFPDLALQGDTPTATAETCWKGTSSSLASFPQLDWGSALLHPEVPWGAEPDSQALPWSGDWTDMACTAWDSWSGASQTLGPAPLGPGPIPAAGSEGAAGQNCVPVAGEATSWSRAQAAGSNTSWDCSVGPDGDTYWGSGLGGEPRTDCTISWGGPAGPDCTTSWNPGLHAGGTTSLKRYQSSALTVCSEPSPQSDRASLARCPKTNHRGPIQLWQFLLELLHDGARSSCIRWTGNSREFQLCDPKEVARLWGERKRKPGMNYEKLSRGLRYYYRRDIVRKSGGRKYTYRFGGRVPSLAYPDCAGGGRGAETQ
Outline: as §1

[17] = target: T11, ELF3 (Homo sapiens, UniProt P78545 1-371); details: protein: recombinant; tags: N-terminal GST; dsDNA, one strand shown
T11 sequence: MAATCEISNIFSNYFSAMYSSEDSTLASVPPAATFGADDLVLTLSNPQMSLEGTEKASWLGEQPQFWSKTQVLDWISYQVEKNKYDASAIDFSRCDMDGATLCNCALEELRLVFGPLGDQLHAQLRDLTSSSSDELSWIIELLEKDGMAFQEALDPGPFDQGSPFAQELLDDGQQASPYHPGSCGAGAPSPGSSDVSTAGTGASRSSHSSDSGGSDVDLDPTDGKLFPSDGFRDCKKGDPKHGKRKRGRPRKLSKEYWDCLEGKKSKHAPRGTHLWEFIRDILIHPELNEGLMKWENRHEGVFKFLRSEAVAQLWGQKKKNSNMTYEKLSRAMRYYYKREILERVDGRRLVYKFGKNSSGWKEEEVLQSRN
Outline: as §1

[18] = target: CRX (Homo sapiens, UniProt O43186 1-299); details: protein: recombinant; tags: N-terminal GST; dsDNA, one strand shown
CRX, sequence (O43186 whole entry): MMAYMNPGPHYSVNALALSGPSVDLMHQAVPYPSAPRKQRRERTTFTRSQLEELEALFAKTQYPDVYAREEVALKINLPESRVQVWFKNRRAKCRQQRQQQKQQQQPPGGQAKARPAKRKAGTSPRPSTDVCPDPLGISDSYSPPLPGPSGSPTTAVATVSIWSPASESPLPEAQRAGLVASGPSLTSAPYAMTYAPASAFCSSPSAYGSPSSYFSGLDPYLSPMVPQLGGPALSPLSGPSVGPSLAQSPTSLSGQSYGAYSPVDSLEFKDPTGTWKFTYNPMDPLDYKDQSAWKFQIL
Outline: as §1

[19] = target: ETV1 (Homo sapiens, UniProt P50549 1-477); details: protein: recombinant; tags: N-terminal GST; dsDNA, one strand shown
ETV1, sequence (P50549 whole entry): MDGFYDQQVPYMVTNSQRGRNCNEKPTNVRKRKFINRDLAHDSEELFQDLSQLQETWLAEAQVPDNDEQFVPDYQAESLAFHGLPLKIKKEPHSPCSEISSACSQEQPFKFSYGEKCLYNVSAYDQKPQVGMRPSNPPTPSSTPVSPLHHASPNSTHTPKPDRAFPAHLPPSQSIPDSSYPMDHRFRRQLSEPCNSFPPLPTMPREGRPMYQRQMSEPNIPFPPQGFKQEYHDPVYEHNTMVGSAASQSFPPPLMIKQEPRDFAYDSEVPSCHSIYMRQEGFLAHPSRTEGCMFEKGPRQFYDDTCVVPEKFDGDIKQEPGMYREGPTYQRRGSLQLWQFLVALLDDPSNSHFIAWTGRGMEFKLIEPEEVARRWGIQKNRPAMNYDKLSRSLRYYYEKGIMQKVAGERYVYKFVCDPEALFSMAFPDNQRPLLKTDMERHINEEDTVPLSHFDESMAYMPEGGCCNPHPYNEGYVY
Outline: as §1

Q: How did the binding signal [1] turn out when GAAATT was run?
A: 1.23 fold enrichment (6-mer frequency, TF over GST control)

Q: And the binding signal [2]?
A: 1.15 fold enrichment (6-mer frequency, TF over GST control)

Q: What about the binding signal [3] of the same sequence?
A: 1.29 fold enrichment (6-mer frequency, TF over GST control)

Q: What about the binding signal [4] of the same sequence?
A: 1.32 fold enrichment (6-mer frequency, TF over GST control)

Q: What about the binding signal [5] of the same sequence?
A: 1.23 fold enrichment (6-mer frequency, TF over GST control)

Q: And the binding signal [6]?
A: 1.36 fold enrichment (6-mer frequency, TF over GST control)

Q: What about the binding signal [7] of the same sequence?
A: 1.23 fold enrichment (6-mer frequency, TF over GST control)

Q: What about the binding signal [8] of the same sequence?
A: 1.3 fold enrichment (6-mer frequency, TF over GST control)

Q: What about the binding signal [9] of the same sequence?
A: 1.28 fold enrichment (6-mer frequency, TF over GST control)

Q: What about the binding signal [10] of the same sequence?
A: 1.25 fold enrichment (6-mer frequency, TF over GST control)

Q: What about the binding signal [11] of the same sequence?
A: 1.36 fold enrichment (6-mer frequency, TF over GST control)

Q: What about the binding signal [12] of the same sequence?
A: 1.48 fold enrichment (6-mer frequency, TF over GST control)

Q: What about the binding signal [13] of the same sequence?
A: 1.2 fold enrichment (6-mer frequency, TF over GST control)

Q: And the binding signal [14]?
A: 1.27 fold enrichment (6-mer frequency, TF over GST control)

Q: What about the binding signal [15] of the same sequence?
A: 1.17 fold enrichment (6-mer frequency, TF over GST control)

Q: And the binding signal [16]?
A: 1.23 fold enrichment (6-mer frequency, TF over GST control)

Q: And the binding signal [17]?
A: 1.44 fold enrichment (6-mer frequency, TF over GST control)

Q: What about the binding signal [18] of the same sequence?
A: 1.08 fold enrichment (6-mer frequency, TF over GST control)

Q: And the binding signal [19]?
A: 1.28 fold enrichment (6-mer frequency, TF over GST control)
